ABHD5 PLIN5 PPI = blocks binding of human ABHD5 to perilipin-5; hit rate 0.78% among 360,000; Split G. princeps luciferase complementation, luminescence, 4 h; AID 602281; inhibition, % at 4 µM;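 active means inhibition above the mean inhibition across every tested compound plus 3 SD, cut at about 22% in these data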;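 further: 0% = DMSO only wells and the 100% control is not disclosed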
Target sequence (Q00G26 whole entry, looked up): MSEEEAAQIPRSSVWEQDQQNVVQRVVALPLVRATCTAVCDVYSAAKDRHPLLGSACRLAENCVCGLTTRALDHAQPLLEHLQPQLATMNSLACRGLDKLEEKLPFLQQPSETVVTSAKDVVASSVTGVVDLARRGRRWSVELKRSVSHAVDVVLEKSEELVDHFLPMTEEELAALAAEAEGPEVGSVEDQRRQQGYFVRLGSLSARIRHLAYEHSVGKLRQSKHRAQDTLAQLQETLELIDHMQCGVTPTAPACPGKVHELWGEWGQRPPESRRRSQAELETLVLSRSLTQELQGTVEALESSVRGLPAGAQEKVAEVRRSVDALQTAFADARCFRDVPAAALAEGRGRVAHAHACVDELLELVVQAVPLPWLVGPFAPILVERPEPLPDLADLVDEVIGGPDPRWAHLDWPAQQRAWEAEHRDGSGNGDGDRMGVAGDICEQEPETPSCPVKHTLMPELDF
Target sequence (Q8WTS1 whole entry, looked up): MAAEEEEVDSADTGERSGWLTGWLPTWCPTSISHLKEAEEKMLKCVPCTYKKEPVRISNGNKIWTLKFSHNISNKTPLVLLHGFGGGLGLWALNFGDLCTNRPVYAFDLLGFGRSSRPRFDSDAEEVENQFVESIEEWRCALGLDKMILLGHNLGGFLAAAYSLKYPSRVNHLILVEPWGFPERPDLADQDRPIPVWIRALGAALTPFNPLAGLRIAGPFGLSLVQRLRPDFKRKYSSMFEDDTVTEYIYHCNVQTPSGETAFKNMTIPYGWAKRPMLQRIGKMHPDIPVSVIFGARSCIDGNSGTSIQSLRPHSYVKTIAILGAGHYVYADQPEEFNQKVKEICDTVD
KKLEB tox = CF airway cell cytotoxicity counter-screen | hit rate 0.36% among 360,000 | activity change (cytotoxicity), % at 5 µM | KKLEB CF airway cells viability, ATPlite luminescence, overnight; hits give low values; cells stimulated with P. aeruginosa culture filtrate;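 active means corrected activity change at or below -50% at 5 µM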
Peg3 promoter = inhibitors of Peg3 promoter. inhibition, % at 20 µM. AID 588405. HeLa PEG-Prom luciferase reporter, luminescence, overnight. hit rate 1.7% among 360,000;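 active means inhibition of at least 50% at 20 µM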
Mdm2 MdmX PPI = inhibitors of human Mdm2/MdmX interaction | O15151+Q00987 | SaOS-2 split-luciferase Mdm2/MdmX complementation, luminescence | inhibition, % at 8 µM | hit rate 3% among 330,000 | AID 485346;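 active means inhibition of at least 50% at 8 µM in the primary screen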
CF NFkB inh = inhibitors of cystic fibrosis induced NF-kB; KKLEB NF-kB-GFP reporter, PAF-induced, GFP fluorescence overnight; inhibition, % at 5 µM; hit rate 0.86% among 360,000; AID 588850;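 active means at least 50% inhibition at 5 µM, scaled per plate between neutral and stimulator controls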;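 further: PAF is a Pseudomonas aeruginosa culture filtrate used as stimulus; plate controls were PAF-stimulated DMSO wells for no effect and unstimulated DMSO wells for full effect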
HIF-2a block = inhibitors of HIF-2a. 786-0 RCC cells HIF-2a reporter, luciferase luminescence, overnight. inhibition, % at 18.8 µM. hit rate 0.72% among 360,000;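 active means inhibition of the luminescence signal of 40% or more relative to plate controls, in a single-dose primary screen at 18.75 µM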
Mdm2-MdmX conf = confirmation of human Mdm2/MdmX interaction inhibitors; hit rate 55% among 10,000; inhibition, % at 8 µM; shares compounds with Mdm2 MdmX PPI; Mdm2-MdmX binding, luminescent assay; in the data active means inhibition above about 40%
Full FLuc ctr = full-length luciferase inhibition in Mdm2/MdmX counter-screen. shares compounds with Mdm2 MdmX PPI. SaOS-2 full-length luciferase counterscreen, luminescence. inhibition, % at 8 µM. hit rate 77% among 6,200. AID 504607;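 active means mean inhibition at 8 µM reaching about 37%, which flags the compound as non-specific, limit read from the data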;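 further: p53-null SaOS-2 cells with luciferase driven by a doxycycline-inducible promoter; compound on cells about two nights before reading with doxycycline added after day one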
Starred values were filed as active, the others as inactive; nt = not tested or not shown. A selection: hits, their analogues and other compounds. The true share with any hit is near 4.6%.

SMILES	ABHD5 PLIN5 PPI	KKLEB tox	Peg3 promoter	Mdm2 MdmX PPI	CF NFkB inh	HIF-2a block	Mdm2-MdmX conf	others
O=C(Nc1ncc(Cc2cc(Cl)ccc2Cl)s1)c1ccc([N+](=O)[O-])cc1	5.4	-0.2	14.8	58.8*	23.7	-8.3	33.0
O=[N+]([O-])c1ccc(CS(=O)c2ccccc2)cc1 (configuration not stated)	-12.3	5.3	1.3	nt	-1.1	-15.3	nt
CCOC(=O)N1CCN(C(=O)CN2C(=O)NC(c3ccccc3)(c3ccccc3)C2=O)CC1	5.8	-4.1	13.8	0.0	-6.7	12.8	nt
COCCN(Cc1nc(-c2ccc(-c3ccccc3)cc2)oc1C)C(C)C	12.3	-4.7	-134.1	-26.2	6.6	2.1	nt
CN(C)S(=O)(=O)c1ccc(N2CCCC2)c(C(=O)NNC(=O)COc2cccc(F)c2)c1	6.9	7.4	-10.6	-17.3	13.5	12.0	nt
COc1ccc(-c2ccc3oc(-c4ccc(OC)cc4)c(C#CCO)c3c2)cc1	-6.4	-25.1	20.5	87.9*	26.6	5.3	72.6*	Full FLuc ctr=20.5
O=C(c1c(F)c(F)c(F)c(F)c1F)N1CCN(c2cccc(C(F)(F)F)c2)CC1	-4.7	-4.5	10.6	58.4*	3.1	20.2	16.0
CC(O)C(=O)N/N=C/c1cccc2ccccc12 (configuration not stated)	0.1	0.6	-21.1	nt	3.6	-16.3	nt
COc1cc(N)c(C(=O)c2nccc3cc(OC)c(OC)cc23)cc1OC	-7.1	-3.0	5.4	17.3	-10.8	11.8	nt
COC(=O)[C@]12CCCCC=C1N(Cc1ccccc1)C(=O)[C@H](CC(=O)N1CCN(C(=O)c3ccco3)CC1)C2	9.1	nt	nt	nt	nt	16.3	nt
O=C1OCCC1Sc1nnc(-c2ccccc2)o1 (configuration not stated)	0.5	-6.5	-5.3	8.3	9.6	18.2	nt
COCOCCn1cc(CN2CCS(=O)(=O)N(Cc3ccc(-c4cccc(CO)c4)cc3)C(CC(C)C)C2=O)nn1 (configuration not stated)	4.6	10.5	10.6	nt	8.2	3.7	nt
O=C(Cc1ccc([N+](=O)[O-])cc1)Nc1nnc(C2CC2)s1	1.1	-1.0	-2.0	14.8	9.8	1.8	nt
CCCOc1ccc(C(=O)OCCN2CCCCC2)c(O)c1	-0.9	-2.3	-23.9	-23.9	20.3	-58.1	nt
COc1ccc(/C=N/n2cnc3c([nH]c4ccc(F)cc43)c2=O)cc1CSc1ccccn1	2.5	-10.6	30.9	94.4*	-6.6	18.2	27.6
CCOc1ccc(CNC(=O)Cn2c(=O)c3cccn3c3ccccc32)cc1	0.5	4.5	19.1	55.3*	-18.9	-3.6	2.3
CC(O)(c1cccc(F)c1)c1nc(-c2cnc3ccccc3c2)cs1 (configuration not stated)	-0.2	1.2	-165.2	nt	8.2	-186.2	nt
O=C(CCc1nnc2ccc(N3CCC4(CC3)OCCO4)nn12)Nc1ccc(F)cc1	-2.2	-3.1	-2.7	7.6	2.8	7.5	nt
Cc1cc(N2CCN(C)CC2)ccc1NC(=O)c1ccc(-c2ccc(Cl)cc2)o1	5.8	-12.5	90.4*	51.9*	12.0	41.1*	45.4*	Full FLuc ctr=74.2*
COc1ccc(-c2cc3c(=O)n(CC(=O)Nc4ccc(C(C)=O)cc4)ncn3n2)cc1	-1.6	18.6	-47.9	57.7*	-2.0	-23.5	34.2	Full FLuc ctr=105.2*
Cc1ccc(C)c(CN2CCC(CNC(=O)Nc3ccc(Cl)cc3)CC2)c1	5.6	-8.5	-15.0	44.1	5.3	-82.6	nt
N#C/C(=N\Nc1cccc(C(F)(F)F)c1)C(=O)c1ccsc1	3.0	-38.6	-84.5	78.1*	38.1	-283.5	63.2*	Full FLuc ctr=66.7*
COc1ncnc2c1ncn2CCCNCc1ccccc1	-4.8	-3.5	7.6	nt	-17.5	8.2	nt
CCCCCCCC[n+]1cccc2c3ccccc3ccc21	16.7	-26.6	54.0*	86.4*	38.3	-39.7	83.8*	Full FLuc ctr=23.3
NNc1nc2c(-c3cccc(C(F)(F)F)c3)nnn2c2ccccc12	-12.8	-31.3	-22.6	56.0*	-27.1	-115.9	22.1
SMILES	ABHD5 PLIN5 PPI	KKLEB tox	Peg3 promoter	Mdm2 MdmX PPI	CF NFkB inh	HIF-2a block	Mdm2-MdmX conf	others
CCOc1ccc2c(c1)C(=NNC(=O)c1ccncc1)c1cc(OCC)ccc1-2	1.9	9.8	55.0*	66.2*	-39.1	-126.1	52.1*	Full FLuc ctr=55.4*
Nc1c(Cl)cc(-c2[nH]c3cc(C(=O)NCCO)ccc3c(=O)c2O)cc1Cl	-7.3	-9.2	3.1	-6.6	2.4	12.9	nt
Cc1ccc(S(=O)(=O)N2CCSCCSCCSCCSCC2)cc1	-3.4	-16.5	13.5	nt	1.1	-9.5	nt
O=C(c1ccc(Cl)c(Cl)c1)N1CCC(=O)N(C(COCc2ccccc2)Cc2ccccc2)CC1 (configuration not stated)	6.1	4.3	4.9	61.0*	7.7	12.1	48.1*	Full FLuc ctr=89.8*
O=C(COC(=O)c1ccc(Br)c(S(=O)(=O)N2CCOCC2)c1)NCCc1ccccc1	-8.5	5.2	-4.5	-21.4	2.1	3.8	nt
O=C(Cc1coc2ccc3ccccc3c12)Nc1nnc(C2CC2)s1	-13.5	-1.6	21.3	73.9*	4.9	-4.3	82.7*	Full FLuc ctr=37.9*
Cc1cc(SCC(=O)N/N=C/c2ccc(O)cc2O)c(C)cc1Br	3.5	8.4	30.6	61.0*	-8.8	8.6	65.8*	Full FLuc ctr=66.6*
Nc1nc(Cl)nc2c1ncn2C1CC(O)C(CO)O1 (configuration not stated)	1.7	-22.4	18.6	80.7*	27.8	10.8	77.1*	Full FLuc ctr=25.6
COc1ccccc1N(C)S(=O)(=O)c1ccc(C(=O)NNC(=O)c2ccccc2O)cc1	-8.0	11.2	11.8	61.9*	5.8	10.0	59.9*	Full FLuc ctr=48.2*
C[n+]1c2n(c3ccccc31)N=C(c1cc(C(C)(C)C)c(O)c(C(C)(C)C)c1)CS2	12.2	-26.1	85.8*	78.0*	35.5	2.3	74.7*	Full FLuc ctr=37.8*
CN(C)/C=C/C(=O)c1ccc(N2CCN(c3ncc(C(F)(F)F)cc3Cl)CC2)cc1	0.3	8.1	72.6*	91.7*	14.7	10.9	0.6
COc1ccc(C=CC(=O)c2ccc(OCc3ccccc3)c(OC)c2)cc1OC	10.9	1.8	29.6	nt	-22.1	7.1	nt
O=C(c1ccc(S(=O)(=O)c2ccccc2Cl)c([N+](=O)[O-])c1)N1CCN(Cc2ccccc2)CC1	2.8	-6.1	26.6	83.9*	33.5	12.9	75.0*	Full FLuc ctr=29.6
COC(=O)c1cc(S(=O)(=O)N2CCN(c3cccc(C)c3C)CC2)c[nH]1	-3.0	-13.6	11.1	9.2	12.7	9.0	nt
O=C(NCc1ccc(F)cc1)c1cccc2c1C(=O)c1ccc(Cl)cc1S2(=O)=O	nt	nt	nt	-15.9	nt	nt	nt
CCCCc1ccc(C2C3=C(CC(C)(C)CC3=O)NC3=C2C(=O)c2ccccc23)cc1 (configuration not stated)	4.3	-25.3	42.9	55.1*	17.4	18.7	22.6
